This note sets out measurements from PubChem BioAssay (NCATS).

Results filed as inconclusive are left out. A number with no mark means an inactive call. Active and inactive are the calls of the source. The call rests on the fitted dose curve; in most records, active means well fitted inhibition curve with a large enough effect; inconclusive means small, poorly fitted or top-dose-only effect; inactive means flat fitted curve, though single readings scatter.

Assay [1] is described as follows: Drug repurposing screens with cells derived from glioblastoma tumor samples (AID 1345199). Further: nearly all actives have a fitted effect of over 40% in size. As to conditions: GBM patient neurospheres viability, ATP luminescence, 48 h. Summed up:
(§1)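 Four patient lines of CD133+ GBM neurospheres were screened at several concentrations; hits were retested in those lines plus three slower-growing GBM lines, using 48-hour treatment and ATP-based viability.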

Assay [2] relates to astro (control astrocytes). The assay is described as above. Particulars: viability, ATP luminescence, 48 h; series mostly up to 45.9 µM. Summed up: as §1
Setting [3] is: at 45.9 µM (top of the series), tumour line B.
[4] abbreviates: at 45.9 µM (top of the series), tumour line D.
Setting [5] is: at 46 µM (top of the series), tumour line A.
The mark [6] stands for this setting: at 46.1 µM (top of the series), tumour line C.
The mark [7] stands for this setting: at 20 µM (top of the series), tumour line C.
Setting [8] is: at 21.2 µM (top of the series), tumour line B.
Setting [9] is: at 21.2 µM (top of the series), tumour line D.
Where [10] appears, read: at 21.3 µM (top of the series), tumour line A.
On the % scale 0 is the no-effect control and ±100 the full control effect; potency means the concentration at half of the fitted maximal effect.

`CC(C)[C@@H]1CC[C@@H](C)C[C@H]1OC(=O)c1ccccc1O`: the activity, negative = cell killing is -16.3% in assay [1] (setting [3]), -12.7% in assay [1] (setting [4]), -21.2% in assay [1] (setting [5]) and -34.9% in assay [1] (setting [6]). In addition, the Potency entry in assay [2] was “inactive”.
For `O=P(O)(O)OC[C@H]1O[C@](O)(COP(=O)(O)O)[C@@H](O)[C@@H]1O` the same measures were -4.16%, -21.7%, -47.3%, -3.41% and “inactive”.
For the compound `CO[C@H]1C=CO[C@@]2(C)Oc3c(C)c(O)c4c(O)c(cc(O)c4c3C2=O)NC(=O)/C(C)=C\C=C/[C@H](C)[C@H](O)[C@@H](C)[C@@H](O)[C@@H](C)[C@H](OC(C)=O)[C@@H]1C`, the activity, negative = cell killing in assay [1] (setting [3]) is -13.5%; in assay [1] (setting [4]), -5.36%; in assay [1] (setting [5]), -17.1%; in assay [1] (setting [6]) it was -2.25%. Besides, the Potency result in assay [2] is “inactive”.
In the case of `Cc1ncc(C[n+]2csc(CCO)c2C)c(N)n1`, the activity, negative = cell killing in assay [1] (setting [7]) is -11.7%; in assay [1] (setting [8]) it was -7.55%; in assay [1] (setting [9]), 3.61%; in assay [1] (setting [10]) it was -16.2%. Besides, in assay [2], the Potency entry was “inactive”.
Regarding `O=C(O)CN(CC(=O)O)CC1=CC2C(=CC1=O)Oc1cc(O)c(CN(CC(=O)O)CC(=O)O)cc1C21OC(=O)c2ccccc21` (stereo not given), the activity, negative = cell killing in assay [1] (setting [3]) is -10.9%; in assay [1] (setting [4]) it was -10.1%; in assay [1] (setting [5]), -21.2%; in assay [1] (setting [6]), -24.7%. Further, the Potency entry in assay [2] was “inactive”.
In the same order, the values of `CCC(O)c1ccccc1` (stereo not given) are -1.17%, 0.662%, -1.63%, 4.78% and “inactive”.
For `CC[C@H](CC[C@@H](C)[C@H]1CC[C@H]2[C@@H]3CC=C4C[C@@H](O)CC[C@]4(C)[C@H]3CC[C@]12C)C(C)C` the same measures were -10.4%, -2.23%, -16.4%, -13.1% and “inactive”.
In the same order, the values of `C=O` are -5.16%, -12.4%, -10.6%, 0.841% and “inactive”.
With `C=CC(=O)O`, the activity, negative = cell killing was -8.62% in assay [1] (setting [3]), -6.79% in assay [1] (setting [4]), -25.8% in assay [1] (setting [5]) and -0.506% in assay [1] (setting [6]). Besides, the Potency entry in assay [2] was “inactive”.
For the compound `CO[C@@]1(NC(=O)C2SC(=C(C(N)=O)C(=O)O)S2)C(=O)N2C(C(=O)O)=C(CSc3nnnn3C)CS[C@@H]21` (stereo not given in full), the activity, negative = cell killing in assay [1] (setting [7]) was -19.2%; in assay [1] (setting [8]) it was -15.8%; in assay [1] (setting [9]), -10.4%; in assay [1] (setting [10]) it was -12.5%. In addition, in assay [2], the Potency result was “inactive”.
Turning to `CC(=O)NCCCS(=O)(=O)O`, the activity, negative = cell killing in assay [1] (setting [3]) is -1.38%; in assay [1] (setting [4]), -1.99%; in assay [1] (setting [5]), -10.5%; in assay [1] (setting [6]) it was -6.16%. Besides, the Potency result in assay [2] is “inactive”.
For `CC(=O)O[C@@H]1CC2CCC1(C)C2(C)C` (stereo not given in full) the same measures were -4.03%, -12.8%, -12.3%, -4.87% and “inactive”.
In the same order, the values of `COC(=O)C(CN)c1c[nH]c2ccc(OC)cc12` (stereo not given) are -10.3%, -14.4%, -30.9%, -0.904% and “inactive”.
For H-RKDVY-OH the same measures were -2.29%, 4.86%, -6.05%, -18.9% and “inactive”.
In the case of `O=[n+]1ccn([O-])c2ccccc21`, the activity, negative = cell killing is -6.39% in assay [1] (setting [3]), -13.6% in assay [1] (setting [4]), -22.5% in assay [1] (setting [5]) and -17% in assay [1] (setting [6]). Besides, the Potency entry in assay [2] was “inactive”.
For `OCC1(CO)COC(C(Cl)(Cl)Cl)OC1` the same measures were -8.7%, -7.18%, -26.1%, -4.39% and “inactive”.
In the same order, the values of `CC(=O)OCC(=O)[C@@]1(O)CC[C@H]2[C@@H]3CCC4=CC(=O)CC[C@]4(C)C3=CC[C@@]21C` are -7.95%, 3.12%, -15.3%, -8.95% and “inactive”.
In the same order, the values of `NCCCC[C@H](N)C(=O)O` are -13.6%, 9.14%, -18.9%, 9.67% and “inactive”.
On to `O=C1/C(=C\c2cccs2)CCC/C1=C\c1cccs1`, for which the activity, negative = cell killing in assay [1] (setting [3]) was -19.7%; in assay [1] (setting [4]), -28.6%; in assay [1] (setting [6]) it was -23.9%. In addition, the Potency in assay [1] (tumour line A) is 25.1 µM (active). Moreover, the Potency result in assay [2] is “inactive”.
On to `NC(=S)NS(=O)(=O)c1ccc(N)cc1`, for which the activity, negative = cell killing in assay [1] (setting [3]) was -6.04%; in assay [1] (setting [4]), 0.448%; in assay [1] (setting [5]), -23.8%; in assay [1] (setting [6]), -8.76%. The Potency result in assay [2] was “inactive”.
`CC1(C)[C@@H]2CC[C@@]1(C)[C@H](OC(=O)CSC#N)C2`: the activity, negative = cell killing in assay [1] (setting [3]) was -7.75%; in assay [1] (setting [4]), -12%; in assay [1] (setting [6]), 23.1%. In assay [1] (tumour line A), the Potency is 35.5 µM (active). For the same compound, in assay [2], the Potency entry is “inactive”.
For `CCC(Oc1ccccc1)C(=O)N[C@@H]1C(=O)N2[C@@H]1SC(C)(C)[C@@H]2C(=O)O` (stereo not given in full), the activity, negative = cell killing in assay [1] (setting [3]) was -4.6%; in assay [1] (setting [4]) it was -5.25%; in assay [1] (setting [5]), -9.92%; in assay [1] (setting [6]) it was -0.932%. Further, the Potency result in assay [2] is “inactive”.
